High-throughput results as filed in PubChem BioAssay.
A selection: hits, their analogues and other compounds. The true share with any hit is near 5.4%.
FXN GAA850 act – frataxin GAA850 promoter activation. HEK293 lucGAA850 FXN promoter luciferase reporter, 24 h; percent of 10 µM SAHA response. activation, % at 6 µM. actives 0.56% (n = 360,000);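 active = activation above the average of all compounds screened plus 3 SD, cutoff fixed separately per campaign, cut at about 7.5% in these data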;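 note: 0% = DMSO wells and 100% = 10 µM SAHA wells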
NR0B1 inh – NR0B1 (DAX1) inhibition. P51843. HEK293 Gal4-DAX1 luciferase reporter, luminescence. inhibition, % at 6.75 µM. actives 0.99% (n = 340,000). AID 504766;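 active = inhibition above the mean over all tested compounds plus 3 SD, cut at about 4.2% in these data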;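 note: 0% = DAX1-transfected cells with DMSO and 100% = empty-vector control cells with DMSO; inhibition shows as a rise in luminescence from relieved DAX1 repression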
Target sequence (P51843 207-470 limits assumed): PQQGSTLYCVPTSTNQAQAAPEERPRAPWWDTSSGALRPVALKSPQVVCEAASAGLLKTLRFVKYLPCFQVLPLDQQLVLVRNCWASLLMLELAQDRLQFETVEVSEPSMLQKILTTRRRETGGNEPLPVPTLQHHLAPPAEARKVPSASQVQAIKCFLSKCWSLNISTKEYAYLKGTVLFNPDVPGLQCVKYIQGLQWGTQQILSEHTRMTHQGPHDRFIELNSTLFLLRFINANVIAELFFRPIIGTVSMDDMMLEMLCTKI
HSF1 inhib – HSF1 inhibition. activity change, negative = inhibition, % at 7.5 µM (by protocol). NIH3T3-HGL HSE-luciferase, MG132-induced, luminescence 8 h; stronger effect = lower value. AID 2098. actives 0.77% (n = 300,000);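 active = more than half of replicate wells show activity change below -50%, luminescence cut by over half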;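 note: luciferase reports HSF-1 transcriptional activity via heat shock element; 0% = median of DMSO wells and -100% = zero luminescence signal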
HSF-1 act – increases HSF-1 driven luciferase reporter signal; NIH3T3-HGL HSF-1 luciferase reporter, MG132, 8 h; 100% = twice DMSO control signal; activation, % at 9 µM; actives 1.7% (n = 300,000); AID 504408;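 active = mean replicate activation of at least 50% with a set share of replicates each reaching 50%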;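 note: 0% = median of the neutral control wells and 100% = twice that signal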
AHR act – activators of human aryl hydrocarbon receptor; P35869; activation, % at 5 µM; AID 2796; AHR-responsive luciferase reporter cells, luminescence; actives 2.5% (n = 320,000); in the data active = activation above about 47%;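 note: 0% = vehicle wells and 100% = reference agonist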
AHR act cf – human AHR activation, confirmation; shares compounds with AHR act; human cells, AHR-responsive luciferase reporter, luminescence; activation, % at 9 µM; actives 87% (n = 2,300); AID 2845; in the data active = activation above about 49%;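 note: HepG2 hepatoma cells carrying a DRE-driven firefly luciferase reporter; 0% = vehicle wells and 100% = reference agonist wells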
PXR counter – activates human PXR in AHR activator counter-screen | shares compounds with AHR act | cell-based PXR reporter, luciferase luminescence | activation, % at 11.6 µM | actives 88% (n = 2,300) | AID 434939; in the data active = activation above about 11%;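 note: human hepatoma DPX-2 cells expressing full-length human PXR; 0% = DMSO and 100% = reference agonist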
An asterisk follows results filed as active; x = no result given.

SMILES	FXN GAA850 act	NR0B1 inh	HSF1 inhib	HSF-1 act	AHR act	AHR act cf	PXR counter
O=C(Nc1nc2c(F)cccc2s1)c1ccco1	-2	0	13	36	121*	72*	49*
CC(C#N)N1CCN(S(=O)(=O)c2ccc3c(c2)CCC3)CC1 (stereo unspecified)	1	2	x	x	0	x	x
Cc1cccc2c1-c1sc(C(=O)Nc3nccs3)cc1CO2	-1	0	30	56*	149*	110*	22*
CC(=O)c1cc(F)ccc1OCC(=O)Nc1ccc2c(c1)OCO2	4	1	x	x	94*	105*	29*
CC1(C)Cc2c(sc3nnn(Cc4ccccc4)c(=O)c23)CO1	0	0	-3	9	-1	x	x
Cc1nnsc1C(=O)Nc1ccc(Cl)cc1	1	0	6	2	106*	64*	26*
Nc1c(C(=O)c2ccc(F)cc2)oc2ccccc12	5	0	1	3	92*	156*	16*
COc1ccccc1-c1nc(C#N)c(N2CCCCCC2)o1	3	0	-4	-6	83*	79*	108*
Cc1ccc(OCc2nnc(SCC(=O)N3C(C)CCCC3C)o2)cc1 (stereo unspecified)	0	1	1	5	0	x	x
C/C=C\C=C/C(=O)Nc1cccc(C2=NOC3(C2)C[C@H](C(N)=O)N(C(=O)Cc2ccc([N+](=O)[O-])cc2)C3)c1 (stereo partly specified)	0	-1	-5	x	0	x	x
CCOC(=O)c1c(NCc2ccc3c(c2)OCO3)c2ccccc2[nH]c1=O	1	1	x	x	109*	74*	156*
CCc1cc2c3c([nH]c2cc1S(=O)(=O)NCCCOC)CC(C)(C)CC3=O	2	0	3	38	2	x	x
COc1ccccc1NC(=O)CN(Cc1ccco1)C(=O)c1ccc(Cl)nc1	0	1	-1	-2	85*	109*	62*
Brc1ccc(-c2csc(-c3ccncc3)n2)cc1	3	0	25	39	101*	102*	11*
CCOC(=O)CSc1c(-c2ccc(Cl)cc2)[nH]c2ccccc12	2	0	-8	3	93*	61*	9
O=C(Nc1cc(F)c(Br)cc1F)c1ccc(Cl)cc1	3	1	13	26	83*	98*	31*
CCCCN(C(=O)c1c(CC)noc1C)c1c(N)n(CCCC)c(=O)[nH]c1=O	1	0	-1	11	0	x	x
CCC(C)c1ccccc1N1CC(C(=O)Nc2ccc(N3CCOCC3)cc2)CC1=O (stereo unspecified)	-1	0	x	x	1	x	x
CCCn1c(=O)c2c(nc3n2CCCN3Cc2ccccc2)n(C)c1=O	-3	0	-11	-16	3	x	x
CN(C)c1ccc(NC(=O)/C=C/c2c(Cl)cccc2Cl)cc1	-2	0	21	32	100*	147*	87*
Cc1ccc(-c2ocnc2C(=O)Nc2ccccc2NC(=O)c2ccccn2)cc1	0	0	6	40	31	x	x
O=C(CN1C2=NCCCN2c2ccccc21)c1cccc(Br)c1	0	0	11	2	7	x	x
COc1ccc(C(=O)CC(=O)c2ccc(OC)cc2)cc1	3	2	4	1	0	x	x
Cn1c(=O)n(CCc2ccccc2)c(=O)c2c1nc1n2CCCN1Cc1ccccc1	-1	0	5	-10	119*	83*	150*
CC(C)NC(=O)CCCN1C(=O)c2ccccc2Sc2ncccc21	0	1	-4	-3	0	x	x
SMILES	FXN GAA850 act	NR0B1 inh	HSF1 inhib	HSF-1 act	AHR act	AHR act cf	PXR counter
Cc1ocnc1C(=O)Nc1ccc(Cl)cc1	4	1	24	45	104*	66*	25*
COc1cc2cnc(-c3ccccc3)cc2cc1OC	6	0	x	x	114*	122*	14*
COc1cc(/C=C(\C#N)c2ccccn2)cc(OC)c1O	-1	1	-5	-12	-1	x	x
CC(C)Nc1ncnc2c1cnn2-c1ccccc1	3	0	0	10	-1	x	x
NC(=O)C1CCN(C(=O)CCSCc2ccc(Cl)c(Cl)c2)CC1	4	-1	2	15	5	x	x
CC(NC(=O)c1c(F)cccc1Cl)c1ccc(-n2ccnc2)cc1 (stereo unspecified)	3	0	9	36	127*	64*	19*
COc1ccc(-c2sc3cc4c(cc3c2C#CC2(O)CCCCC2)OCO4)cc1	4	1	x	x	96*	81*	63*
CCC(Sc1nc2ccccc2s1)C(=O)Nc1nnc(C)s1 (stereo unspecified)	1	1	3	28	11	x	x
C[C@@H]1CN([C@H](C)CO)C(=O)CCCn2nncc2CO[C@H]1CN(C)C(=O)c1ccc2ccn(C)c2c1	-1	1	x	x	x	x	x
COc1ccc(S(=O)(=O)N2CCN(C(=O)c3ccco3)CC2)cc1C(C)(C)C	2	-2	1	6	1	x	x
CCOc1ccccc1OCCCC(=O)NNC(=O)c1ccc(F)cc1	1	0	x	x	4	x	x
Cc1c(C(=O)N(C)Cc2ccc(F)cc2)sc(=O)n1Cc1ccccc1C#N	1	x	x	x	x	x	x
COc1ccc(Nc2ccnc(Nc3ccc(OC)cc3)n2)cc1	1	-3	19	31	83*	62*	37*
O=C(CCCOc1ccc(Cl)cc1Cl)N1CCCc2ccccc21	5	-1	8	28	6	x	x
CC(=O)c1ccc(NC(=O)c2cc(Cl)nc3ccccc23)cc1	1	2	2	6	96*	82*	x
Cc1cc(C)cc(NC(=O)c2ccc3nc[nH]c3c2)c1	5	-2	-1	13	45	x	x
CC(=O)Nc1cc(-c2nn3c(C)nnc3s2)ccc1C	2	3	-7	-11	99*	89*	11*
COc1ccc(CCNC(=O)CSc2nn(-c3ccccc3)c(=S)s2)cc1OC	0	0	2	-4	16	x	x
Cc1cc(C)cc(N(C(=O)c2nsc(Cl)c2Cl)C(C(=O)NC2CCCC2)c2ccc(O)cc2)c1 (stereo unspecified)	-4	-1	8	10	0	x	x
O=[N+]([O-])c1ccc(CN2C=NS(=O)(=O)c3ccccc32)cc1	0	2	3	14	1	x	x
O=C(CCn1c(=O)sc2ccccc21)Nc1nc2ccccc2s1	2	0	14	33	106*	44	98*
CCCCc1nc2ccccc2c(NC(=O)CN2CCCC2)c1CCC	0	0	-2	3	2	x	x
CC(=O)n1c2ccccc2c2c1c1ccccc1n2C	3	0	-5	-5	109*	113*	22*
CC(C)(C)NC(=O)Cn1nnc(-c2ccc(OCc3c(F)cccc3Cl)cc2)n1	1	-1	17	11	-5	x	x
O=C(Sc1n[nH]c(=O)[nH]c1=O)c1ccccc1	0	1	x	x	x	x	x
